# Reference: PubChem BioAssay AID1159580 (chemical genetic matrix, 2015)
# The campaign covered roughly 5,500 compounds. About 2,000 (36%) were called active. Not shown: some 18% with an inconclusive outcome. The list shows a part of the results. A number with no mark means an inactive call. Rule as the data show it: active = normalized growth mostly below about 0.91 (no sharp cut-off); inconclusive = no clear call, values can overlap the other calls; inactive = mostly above about 0.92.
# Test: chemical genetic growth profiling, strain panel (AID 1159580);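 also: tested at 20 µM; growth read once vehicle control cultures reached saturation at 30 °C; 1 = growth at the plate median or of vehicle wells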
# Details: growth OD
smiles,measurement,setting,value
COc1cc(OC)c2ccc(=O)oc2c1,normalized growth,"S. cerevisiae deletion strains, locus YJR075W, strain HOC1, stronger effect = lower value",1.01
same,normalized growth,"S. cerevisiae deletion strains, locus YKL009W, strain mrt4, stronger effect = lower value",0.966
same,normalized growth,"S. cerevisiae deletion strains, locus YKL068W, stronger effect = lower value",1.01
same,normalized growth,"S. cerevisiae deletion strains, locus YKL085W, strain MDH1 (second series), stronger effect = lower value",1.01
same,normalized growth,"S. cerevisiae deletion strains, locus YKL085W, strain MDH1, stronger effect = lower value",1.01
same,normalized growth,"S. cerevisiae deletion strains, locus YKL160W, strain elf1, stronger effect = lower value",0.977
same,normalized growth,"S. cerevisiae deletion strains, locus YKL190W, strain CNB1, stronger effect = lower value",1.01
same,normalized growth,"S. cerevisiae deletion strains, locus YKR001C, strain vps1, stronger effect = lower value",0.945
same,normalized growth,"S. cerevisiae deletion strains, locus YKR026C, strain gcn3, stronger effect = lower value",0.962
same,normalized growth,"S. cerevisiae deletion strains, locus YKR091W, strain srl3, stronger effect = lower value",0.99
same,normalized growth,"S. cerevisiae deletion strains, locus YLL001W, strain dnm1, stronger effect = lower value",0.94
same,normalized growth,"S. cerevisiae deletion strains, locus YLL026W, stronger effect = lower value",0.973
same,normalized growth,"S. cerevisiae deletion strains, locus YLL041C, strain sdh2, stronger effect = lower value",0.979
same,normalized growth,"S. cerevisiae deletion strains, locus YLR027C, strain aat2, stronger effect = lower value",0.977
same,normalized growth,"S. cerevisiae deletion strains, locus YLR039C, strain RIC1, stronger effect = lower value",0.974
same,normalized growth,"S. cerevisiae deletion strains, locus YLR058C, strain SHM2, stronger effect = lower value",1.01
same,normalized growth,"S. cerevisiae deletion strains, locus YLR102C, strain apc9, stronger effect = lower value",1.01
same,normalized growth,"S. cerevisiae deletion strains, locus YLR113W, strain HOG1, stronger effect = lower value",1.02
same,normalized growth,"S. cerevisiae deletion strains, locus YLR221C, strain rsa3, stronger effect = lower value",0.97
same,normalized growth,"S. cerevisiae deletion strains, locus YLR258W, strain gsy2, stronger effect = lower value",0.952
same,normalized growth,"S. cerevisiae deletion strains, locus YLR262C, strain YPT6 (second series), stronger effect = lower value",0.97
same,normalized growth,"S. cerevisiae deletion strains, locus YLR262C, strain YPT6, stronger effect = lower value",0.992
same,normalized growth,"S. cerevisiae deletion strains, locus YLR268W, strain sec22, stronger effect = lower value",1.01
same,normalized growth,"S. cerevisiae deletion strains, locus YLR320W, strain mms22, stronger effect = lower value",0.897
same,normalized growth,"S. cerevisiae deletion strains, locus YLR330W, strain CHS5, stronger effect = lower value",1
same,normalized growth,"S. cerevisiae deletion strains, locus YLR342W, strain FKS1 (second series), stronger effect = lower value",1.03
same,normalized growth,"S. cerevisiae deletion strains, locus YLR342W, strain FKS1, stronger effect = lower value",0.976
same,normalized growth,"S. cerevisiae deletion strains, locus YLR357W, strain rsc2, stronger effect = lower value",1.05
same,normalized growth,"S. cerevisiae deletion strains, locus YLR370C, strain arc18, stronger effect = lower value",0.981
same,normalized growth,"S. cerevisiae deletion strains, locus YLR371W, strain rom2, stronger effect = lower value",1.01
same,normalized growth,"S. cerevisiae deletion strains, locus YLR384C, strain iki3, stronger effect = lower value",0.975
same,normalized growth,"S. cerevisiae deletion strains, locus YLR418C, strain cdc73, stronger effect = lower value",1.01
same,normalized growth,"S. cerevisiae deletion strains, locus YML016C, strain PPZ1, stronger effect = lower value",1
same,normalized growth,"S. cerevisiae deletion strains, locus YML032C, strain rad52, stronger effect = lower value",0.982
same,normalized growth,"S. cerevisiae deletion strains, locus YML120C, strain ndi1, stronger effect = lower value",0.954
same,normalized growth,"S. cerevisiae deletion strains, locus YML124C, strain tub3, stronger effect = lower value",1.01
same,normalized growth,"S. cerevisiae deletion strains, locus YMR058W, strain fet3, stronger effect = lower value",0.957
same,normalized growth,"S. cerevisiae deletion strains, locus YMR078C, strain ctf18, stronger effect = lower value",0.996
same,normalized growth,"S. cerevisiae deletion strains, locus YMR125W, strain sto1, stronger effect = lower value",0.993
same,normalized growth,"S. cerevisiae deletion strains, locus YMR129W, stronger effect = lower value",0.988
same,normalized growth,"S. cerevisiae deletion strains, locus YMR205C, strain PFK2, stronger effect = lower value",0.97
same,normalized growth,"S. cerevisiae deletion strains, locus YMR223W, strain ubp8, stronger effect = lower value",0.976
same,normalized growth,"S. cerevisiae deletion strains, locus YMR231W, strain pep5, stronger effect = lower value",0.965
same,normalized growth,"S. cerevisiae deletion strains, locus YMR263W, strain SAP30, stronger effect = lower value",0.992
same,normalized growth,"S. cerevisiae deletion strains, locus YMR307W, strain GAS1, stronger effect = lower value",1.02
same,normalized growth,"S. cerevisiae deletion strains, locus YNL067W, strain RPL9B, stronger effect = lower value",0.989
same,normalized growth,"S. cerevisiae deletion strains, locus YNL071W, strain lat1, stronger effect = lower value",0.953
same,normalized growth,"S. cerevisiae deletion strains, locus YNL128W, strain TEP1, stronger effect = lower value",1.01
same,normalized growth,"S. cerevisiae deletion strains, locus YNL153C, strain GIM3, stronger effect = lower value",1.01
same,normalized growth,"S. cerevisiae deletion strains, locus YNL183C, strain NPR1, stronger effect = lower value",0.946
same,normalized growth,"S. cerevisiae deletion strains, locus YNL209W, strain ssb2, stronger effect = lower value",0.98
same,normalized growth,"S. cerevisiae deletion strains, locus YNL233W, strain BNI4, stronger effect = lower value",1
same,normalized growth,"S. cerevisiae deletion strains, locus YNL248C, strain rpa49, stronger effect = lower value",0.872 (active)
same,normalized growth,"S. cerevisiae deletion strains, locus YNL250W, strain rad50, stronger effect = lower value",0.992
same,normalized growth,"S. cerevisiae deletion strains, locus YNL271C, strain bni1, stronger effect = lower value",0.99
same,normalized growth,"S. cerevisiae deletion strains, locus YNL298W, strain CLA4, stronger effect = lower value",0.973
same,normalized growth,"S. cerevisiae deletion strains, locus YNL307C, strain MCK1, stronger effect = lower value",0.988
same,normalized growth,"S. cerevisiae deletion strains, locus YNL322C, strain KRE1 (second series), stronger effect = lower value",0.992
same,normalized growth,"S. cerevisiae deletion strains, locus YNL322C, strain KRE1, stronger effect = lower value",1
same,normalized growth,"S. cerevisiae deletion strains, locus YNR049C, strain mso1, stronger effect = lower value",0.982
same,normalized growth,"S. cerevisiae deletion strains, locus YNR052C, strain pop2, stronger effect = lower value",0.989
same,normalized growth,"S. cerevisiae deletion strains, locus YOL006C, strain TOP1, stronger effect = lower value",0.921
same,normalized growth,"S. cerevisiae deletion strains, locus YOL012C, strain htz1",1.64
same,normalized growth,"S. cerevisiae deletion strains, locus YOL147C, strain pex11, stronger effect = lower value",1
same,normalized growth,"S. cerevisiae deletion strains, locus YOR001W, strain rrp6, stronger effect = lower value",0.963
same,normalized growth,"S. cerevisiae deletion strains, locus YOR061W, strain CKA2, stronger effect = lower value",1
same,normalized growth,"S. cerevisiae deletion strains, locus YOR069W, strain VPS5, stronger effect = lower value",1.01
same,normalized growth,"S. cerevisiae deletion strains, locus YOR070C, strain gyp1, stronger effect = lower value",0.964
same,normalized growth,"S. cerevisiae deletion strains, locus YOR080W, strain dia2, stronger effect = lower value",0.969
same,normalized growth,"S. cerevisiae deletion strains, locus YOR083W, strain WHI5, stronger effect = lower value",0.968
same,normalized growth,"S. cerevisiae deletion strains, locus YOR106W, strain vam3, stronger effect = lower value",0.95
same,normalized growth,"S. cerevisiae deletion strains, locus YOR136W, strain idh2, stronger effect = lower value",1.01
same,normalized growth,"S. cerevisiae deletion strains, locus YOR144C, strain elg1, stronger effect = lower value",1.01
same,normalized growth,"S. cerevisiae deletion strains, locus YOR184W, strain ser1, stronger effect = lower value",0.949
same,normalized growth,"S. cerevisiae deletion strains, locus YOR231W, strain MKK1, stronger effect = lower value",0.991
same,normalized growth,"S. cerevisiae deletion strains, locus YOR265W, strain rbl2, stronger effect = lower value",0.977
same,normalized growth,"S. cerevisiae deletion strains, locus YOR270C, strain vph1, stronger effect = lower value",0.814
same,normalized growth,"S. cerevisiae deletion strains, locus YOR290C, strain snf2, stronger effect = lower value",0.936
same,normalized growth,"S. cerevisiae deletion strains, locus YOR316C, strain cot1, stronger effect = lower value",0.998
same,normalized growth,"S. cerevisiae deletion strains, locus YPL051W, strain arl3, stronger effect = lower value",0.968
same,normalized growth,"S. cerevisiae deletion strains, locus YPL055C, strain LGE1, stronger effect = lower value",0.971
same,normalized growth,"S. cerevisiae deletion strains, locus YPL078C, strain atp4, stronger effect = lower value",0.957
same,normalized growth,"S. cerevisiae deletion strains, locus YPL106C, strain sse1, stronger effect = lower value",0.926
same,normalized growth,"S. cerevisiae deletion strains, locus YPL240C, strain hsp82, stronger effect = lower value",0.985
same,normalized growth,"S. cerevisiae deletion strains, locus YPL241C, strain CIN2, stronger effect = lower value",1
same,normalized growth,"S. cerevisiae deletion strains, locus YPL256C, strain CLN2, stronger effect = lower value",1.05
same,normalized growth,"S. cerevisiae deletion strains, locus YPR119W, strain clb2, stronger effect = lower value",1
same,normalized growth,"S. cerevisiae deletion strains, locus YPR141C, strain kar3, stronger effect = lower value",1
same,normalized growth,"S. cerevisiae deletion strains, locus YPR163C, strain tif3, stronger effect = lower value",1.01
same,normalized growth,"S. cerevisiae deletion strains, locus YPR167C, strain met16, stronger effect = lower value",0.995
same,normalized growth,"S. cerevisiae deletion strains, strain wtn01, stronger effect = lower value",1
same,normalized growth,"S. cerevisiae strains, strain wild type, stronger effect = lower value",1.01
